Data as given in PubChem BioAssay (NCI).
The panel holds about 79,000 compounds, 15% with a hit somewhere; the sample as a whole holds those more often. Values without a mark were called inactive. Active and inactive are the calls of the source. No stated cut-off is given here; in the data, active means growth inhibition above about 70%; inactive means the rest.

Tests used:
[1] = NCI Yeast Anticancer Drug Screen. Data for the rad50 strain (AID 155);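 further: 0% = growth of vehicle-only cultures of the same strain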; settings: S. cerevisiae rad50 strain growth inhibition; at 50.0 µM; stronger effect = higher value
Method in brief: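 DNA repair mutant yeast, compound exposure, growth read-out; inhibition is taken relative to vehicle.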

[2] = NCI Yeast Anticancer Drug Screen. Data for the mec2-1 strain (AID 157); settings: S. cerevisiae mec2-1 strain, at 50.0 µM, stronger effect = higher value
Method in brief: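 Yeast mec2-1 mutant treated with compound. Readout: growth inhibition vs vehicle controls.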

[3] = NCI Yeast Anticancer Drug Screen. Data for the sgs1 mgt1 strain (AID 161);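 further: 0% = growth of cultures given vehicle only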; settings: S. cerevisiae sgs1 mgt1 strain, at 50.0 µM, stronger effect = higher value
Method in brief: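 Genetically altered yeast, compound exposure, growth inhibition relative to vehicle.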

[4] = NCI Yeast Anticancer Drug Screen. Data for the cln2 rad14 strain (AID 165);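 further: 0% = growth equal to vehicle treated cultures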; settings: S. cerevisiae cln2 rad14 strain, at 50.0 µM, stronger effect = higher value
Method in brief: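 cln2 rad14 yeast strain; compound exposure; growth inhibition read vs vehicle controls.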

[5] = NCI Yeast Anticancer Drug Screen. Data for the bub3 strain (AID 167); settings: S. cerevisiae bub3 mutant strain, at 50.0 µM, stronger effect = higher value
Method in brief: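 In this screen, a yeast mutant lacking normal mitotic checkpoint function is challenged with compound. Relative growth versus vehicle gives the inhibition value.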

[6] = NCI Yeast Anticancer Drug Screen. Data for the mlh1 rad18 strain (AID 175); settings: S. cerevisiae mlh1 rad18 strain growth inhibition; at 50.0 µM; stronger effect = higher value
Method in brief: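 Yeast w/ defined DNA-repair lesions; compound exposure; growth vs vehicle controls → % inhibition.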

COc1ccc(NC(=O)N2CC3CCN2CC3)cc1
growth inhibition [1]: -7.95% | growth inhibition [2]: -10.8% | growth inhibition [3]: -12.2% | growth inhibition [4]: -21.9% | growth inhibition [5]: -12.7% | growth inhibition [6]: -16.2%

CN(C)c1nnnn1-c1ccccc1
growth inhibition [1]: 5.15% | growth inhibition [2]: 5.05% | growth inhibition [3]: 12.3% | growth inhibition [4]: -21.9% | growth inhibition [5]: 9.5% | growth inhibition [6]: 0.45%

Cc1ncc(CO)c(/C=N/NC(=O)c2ccncc2)c1O
growth inhibition [1]: 14.3% | growth inhibition [2]: 9.4% | growth inhibition [3]: 11.7% | growth inhibition [4]: -35.5% | growth inhibition [5]: 15.8% | growth inhibition [6]: 17.6%

Cc1cc(C)c(S(=O)(=O)ONC(=O)OC(C)(C)C)c(C)c1
growth inhibition [1]: 11.8% | growth inhibition [2]: -3.9% | growth inhibition [3]: -4% | growth inhibition [4]: 4.9% | growth inhibition [5]: 11.2% | growth inhibition [6]: -8.1%

O=C1c2cc(Cl)ccc2-c2c(Cl)cccc21
growth inhibition [1]: 22.9% | growth inhibition [2]: -4.95% | growth inhibition [3]: -10.9% | growth inhibition [4]: 2.05% | growth inhibition [5]: 4.05% | growth inhibition [6]: -14.9%

CCCCCCCCCCCCCCCCn1cnc2c(Cl)ncnc21
growth inhibition [1]: 23.2% | growth inhibition [2]: 3.9% | growth inhibition [3]: -19.5% | growth inhibition [4]: 12.8% | growth inhibition [5]: -2.6% | growth inhibition [6]: 2.55%

C[N+]1(C)CCCC1
growth inhibition [1]: 24.5% | growth inhibition [2]: 5.5% | growth inhibition [3]: 24.2% | growth inhibition [4]: 7.6% | growth inhibition [5]: 35.5% | growth inhibition [6]: 16.1%

COC(=O)c1ccccc1O
growth inhibition [1]: -3.4% | growth inhibition [2]: 2.25% | growth inhibition [3]: -7.9% | growth inhibition [4]: -39.4% | growth inhibition [5]: 1.25% | growth inhibition [6]: -19.5%

CCCCC(=O)OC[n+]1ccc2c(C)c3[nH]c4ccc(OC)cc4c3c(C)c2c1
growth inhibition [1]: 87.9% (active) | growth inhibition [2]: 91.8% (active) | growth inhibition [3]: 90.2% (active) | growth inhibition [4]: 89.1% (active) | growth inhibition [5]: 87.1% (active) | growth inhibition [6]: 91.8% (active)

FC(F)(F)C(F)(F)C(F)(F)c1n[nH]c(C(F)(F)C(F)(F)C(F)(F)F)n1
growth inhibition [1]: 12.8% | growth inhibition [2]: 15.1% | growth inhibition [3]: 33.4% | growth inhibition [4]: 2.95% | growth inhibition [5]: 18.5% | growth inhibition [6]: -0.1%

CC(=O)OCC(=O)c1cc(C)n(C)c(=O)c1CN1C(=O)c2ccccc2C1=O
growth inhibition [1]: -10.7% | growth inhibition [2]: 9.05% | growth inhibition [3]: 2.2% | growth inhibition [4]: -36.3% | growth inhibition [5]: 10.6% | growth inhibition [6]: -12.7%

COc1cc(-c2c3c(cc4c2OCO4)CC(O)C(C(=O)O)C3)cc(OC)c1OC (configuration not stated)
growth inhibition [1]: 40.9% | growth inhibition [2]: -2.6% | growth inhibition [3]: 0.4% | growth inhibition [4]: 15.1% | growth inhibition [5]: 1.75% | growth inhibition [6]: 5.6%

Cc1cccc(C)c1NC(=O)C(=O)Cc1nc2ccccc2s1
growth inhibition [1]: -12.1% | growth inhibition [2]: -0.45% | growth inhibition [3]: -9.25% | growth inhibition [4]: -4.45% | growth inhibition [5]: -30.5% | growth inhibition [6]: -6.8%

COc1ccc(N2C(=O)CSC2c2c[nH]c3ccccc23)cc1 (configuration not stated)
growth inhibition [1]: -39.2% | growth inhibition [2]: -43.5% | growth inhibition [3]: -49.6% | growth inhibition [4]: -16.1% | growth inhibition [5]: -44% | growth inhibition [6]: -47%

CC(=O)OC1CC2CC1C1C=CCC21 (configuration not stated)
growth inhibition [1]: 10.3% | growth inhibition [2]: 3.75% | growth inhibition [3]: 19.8% | growth inhibition [4]: 11.3% | growth inhibition [5]: 6.5% | growth inhibition [6]: 0.65%

CCOc1ccc2c(c1)C(C)(C)CCC2(C)C
growth inhibition [1]: 3.55% | growth inhibition [2]: -7.75% | growth inhibition [3]: -5.9% | growth inhibition [4]: -38.5% | growth inhibition [5]: 1.4% | growth inhibition [6]: 6.05%

CC(=S)NC=C(C(N)=O)C(N)=O
growth inhibition [1]: 6.65% | growth inhibition [2]: 1.05% | growth inhibition [3]: 11.7% | growth inhibition [4]: 16% | growth inhibition [5]: -4.2% | growth inhibition [6]: -16.5%

CC(O)c1cccc(NC(=O)NC(C)(C)C)c1 (configuration not stated)
growth inhibition [1]: 0.6% | growth inhibition [2]: 3.05% | growth inhibition [3]: -5% | growth inhibition [4]: -74% | growth inhibition [5]: 10.8% | growth inhibition [6]: -6%

Cc1ccc(S(=O)(=O)Nc2nc3ccccc3c(=O)n2C2CCCCC2)cc1
growth inhibition [1]: 27.2% | growth inhibition [2]: 11.3% | growth inhibition [3]: -43.2% | growth inhibition [4]: 2.1% | growth inhibition [5]: -19.5% | growth inhibition [6]: -3.5%

Brc1cccc(CCOCc2ccccc2)c1
growth inhibition [1]: 8.45% | growth inhibition [2]: -11.6% | growth inhibition [3]: -4.3% | growth inhibition [4]: 2.05% | growth inhibition [5]: 0.5% | growth inhibition [6]: -3.9%

CCCc1nc(CCC)nc(CCC)n1
growth inhibition [1]: -13.8% | growth inhibition [2]: -5.35% | growth inhibition [3]: -10.2% | growth inhibition [4]: -6.5% | growth inhibition [5]: 5.55% | growth inhibition [6]: -14.7%

CCOC(=O)C(CCCCC(CN(CC)CC)(C(=O)OCC)c1ccccc1)(CN(CC)CC)c1ccccc1 (configuration not stated)
growth inhibition [1]: 29.4% | growth inhibition [2]: -10.2% | growth inhibition [3]: 11.7% | growth inhibition [4]: 0.65% | growth inhibition [5]: 2% | growth inhibition [6]: 12.3%

CN(C)Cc1ccccc1COC(=O)c1ccccc1
growth inhibition [1]: 19.1% | growth inhibition [2]: 20.1% | growth inhibition [3]: 26.1% | growth inhibition [4]: 11.4% | growth inhibition [5]: 17.4% | growth inhibition [6]: 17.5%

C1CC2(C34CCC(CC3)C4)CCC1C2
growth inhibition [1]: -5.15% | growth inhibition [2]: 1.45% | growth inhibition [3]: 14.2% | growth inhibition [4]: 7.55% | growth inhibition [5]: 7.1% | growth inhibition [6]: -2.6%

O=S(=O)(c1ccc(N=Cc2cccs2)cc1)c1ccc(N=Cc2cccs2)cc1
growth inhibition [1]: -13.2% | growth inhibition [2]: -22.1% | growth inhibition [3]: -10.1% | growth inhibition [4]: 10.7% | growth inhibition [5]: 5.35% | growth inhibition [6]: -13.8%

Nc1nc[n+](Cc2ccccc2)c2ncn(Cc3ccccc3)c12
growth inhibition [1]: -5.6% | growth inhibition [2]: -23.6% | growth inhibition [3]: -11.2% | growth inhibition [4]: -9.25% | growth inhibition [5]: -14.7% | growth inhibition [6]: 3.5%

CCCCN(CCCC)CC(=O)NC(N)=O
growth inhibition [1]: 4.6% | growth inhibition [2]: 0.9% | growth inhibition [3]: -6.95% | growth inhibition [4]: -2.8% | growth inhibition [5]: 10.3% | growth inhibition [6]: -6.8%

O=C1CCc2cc3c(cc21)OCO3
growth inhibition [1]: 4.8% | growth inhibition [2]: -33.8% | growth inhibition [3]: -3.95% | growth inhibition [4]: -9.35% | growth inhibition [5]: 6.7% | growth inhibition [6]: -6.15%

O=[N+]([O-])c1ccc(S(=O)(=O)c2ccc(N=CN3CCCC3)cc2)cc1
growth inhibition [1]: 22.9% | growth inhibition [2]: 16.4% | growth inhibition [3]: 18.4% | growth inhibition [4]: 4.05% | growth inhibition [5]: 18% | growth inhibition [6]: 23%

CCCCCCCCCC[CH2][Sn]([CH2]CCCCCCCCCC)([CH2]CCCCCCCCCC)[CH2]CCCCCCCCCC
growth inhibition [1]: 5.8% | growth inhibition [2]: 7.8% | growth inhibition [3]: -3.4% | growth inhibition [4]: -16.3% | growth inhibition [5]: -1.25% | growth inhibition [6]: 23.7%

Cc1ccc(Nc2ncnc3c2cnn3-c2ccccc2)cc1
growth inhibition [1]: 9.7% | growth inhibition [2]: 12.2% | growth inhibition [3]: 43.5% | growth inhibition [4]: -24.1% | growth inhibition [5]: -2.35% | growth inhibition [6]: 8.05%

O=C1CCCCC1O (configuration not stated)
growth inhibition [1]: -18.4% | growth inhibition [2]: -50.8% | growth inhibition [3]: -15.2% | growth inhibition [4]: 0.05% | growth inhibition [5]: -13.8% | growth inhibition [6]: -26.1%

COc1ccc2cc1Oc1ccc(cc1)CC1=NCCc3cc(OC)c(OC)c(c31)Oc1cc3c(cc1OC)CCN(C)C3C2 (configuration not stated)
growth inhibition [1]: -8.75% | growth inhibition [2]: -14.6% | growth inhibition [3]: -12.4% | growth inhibition [4]: 4.5% | growth inhibition [5]: 3.15% | growth inhibition [6]: 9.4%

Clc1ccccc1OCc1cnc[nH]1
growth inhibition [1]: -4.05% | growth inhibition [2]: -23.7% | growth inhibition [3]: -14.9% | growth inhibition [4]: 6.2% | growth inhibition [5]: -9.85% | growth inhibition [6]: -8.7%

CC(C(=O)O)C(NC(=O)c1ccccc1)C(=O)O (configuration not stated)
growth inhibition [1]: 11.5% | growth inhibition [2]: 5.35% | growth inhibition [3]: 0.2% | growth inhibition [4]: 16% | growth inhibition [5]: 4.4% | growth inhibition [6]: 13.4%

CCCCCC(O)(CCCC)CCCCC
growth inhibition [1]: -10.7% | growth inhibition [2]: -1.65% | growth inhibition [3]: 1.85% | growth inhibition [4]: 19.9% | growth inhibition [5]: 1.75% | growth inhibition [6]: 15.9%

Cc1ccc(N=NC(C2=NC(=O)CS2)c2nc3ccccc3[nH]2)cc1 (configuration not stated)
growth inhibition [1]: -55% | growth inhibition [2]: -31% | growth inhibition [3]: -52.8% | growth inhibition [4]: -44.8% | growth inhibition [5]: -56% | growth inhibition [6]: -73.8%

CCC1C2C=CC(CC2)N1S(=O)(=O)c1ccc(C)cc1 (configuration not stated)
growth inhibition [1]: -0.7% | growth inhibition [2]: -9.1% | growth inhibition [3]: 10.8% | growth inhibition [4]: 30% | growth inhibition [5]: 13.2% | growth inhibition [6]: -6.05%

O=C(O)CN1C(=O)C2C3c4ccccc4C(c4ccccc43)C2C1=O (configuration not stated)
growth inhibition [1]: -5.65% | growth inhibition [2]: -4.7% | growth inhibition [3]: 1.25% | growth inhibition [4]: -26.6% | growth inhibition [5]: -19.6% | growth inhibition [6]: 0%

CCOC(=O)C1=C(SC)SC(C(=O)OCC)C2C=C(C)C=CN12 (configuration not stated)
growth inhibition [1]: -5.2% | growth inhibition [2]: -19.4% | growth inhibition [3]: -10.7% | growth inhibition [4]: 5.05% | growth inhibition [5]: -32.9% | growth inhibition [6]: 3.75%

CC1=CC(=C(c2cc(C)c(O)c(C(=O)O)c2)c2cc(C)c(O)c(C(=O)O)c2)C=C(C(=O)O)C1=O
growth inhibition [1]: -2.3% | growth inhibition [2]: -28.1% | growth inhibition [3]: -8.5% | growth inhibition [4]: 2.3% | growth inhibition [5]: 8.8% | growth inhibition [6]: 7.3%

CCOC(=O)CNc1nnnn1C1OC(CO)C(O)C1O (configuration not stated)
growth inhibition [1]: -2.05% | growth inhibition [2]: -13.1% | growth inhibition [3]: -11.4% | growth inhibition [4]: 11.7% | growth inhibition [5]: -12% | growth inhibition [6]: -19.6%
